Test results: PubChem BioAssay (Tox21)
Results filed as inconclusive are left out. Activity calls are given as the source filed them. Unless noted, calls come from the whole dose curve.

Assays:
[1] = Nuclear factor erythroid 2-related factor 2/antioxidant responsive element (Nrf2/ARE) small molecule agonists: qHTS cell viability counter screen in human keratinocytes (AID 1919968; active = well fitted curve in the direction sought with a large enough effect in the repeat runs; an effect the other way counts as inactive or inconclusive; note: nearly all actives have a fitted effect of over 55% in size)
Procedure, shortened: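 Parallel cytotoxicity read: KeratinoSens HaCaT cells, compound treatment 23 h, viability by CellTiter-Fluor fluorescence 1 h post-reagent.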

[2] = Nuclear factor erythroid 2-related factor 2/antioxidant responsive element (Nrf2/ARE) small molecule agonists: luciferase reporter gene qHTS assay in human keratinocytes (AID 1919969); note: nearly all actives have a fitted effect of over 35% in size
[3] = target: Gonadotropin-releasing hormone receptor (Homo sapiens) (UniProt P30968); assay: Human gonadotropin-releasing hormone receptor (GnRHR) small molecule agonists, calcium flux assay in GnRHR-HEK293 cells (AID 1920063); note: nearly all actives have a fitted effect of over 35% in size
Procedure, shortened: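 Calcium flux, agonist mode, human GnRHR stably integrated in HEK293; dye 1 h at 37 C before compound; Ex/Em=480/540 kinetic read, 3 min; 15 concentrations, triplicate.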

[4] = target: KiSS-1 receptor (Homo sapiens) (UniProt Q969F8); assay: Human kisspeptin (KISS1R) small molecule agonists, calcium flux assay in KISS1R-HEK293 cells (AID 1920064; active = well fitted curve in the direction sought with a large enough effect in the repeat runs; an effect the other way counts as inactive or inconclusive)
Procedure, shortened: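 Triplicate 15-concentration series were applied to dye-loaded human KISS1R HEK293 cells, and agonist-evoked calcium fluorescence was captured for 3 min.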

[5] = G protein-coupled receptor (GPCR) small molecule agonists, calcium flux assay: HEK293 wild type cell line counter screen (AID 1920065)
Procedure, shortened: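 Non-specific calcium responders were flagged by adding DMSO-dissolved compounds to dye-loaded cells and reading 480/540 nm fluorescence each second for 3 min; ATP served as positive control.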

[6] = p53 small molecule agonists, cell-based qHTS assay with human liver microsomes (AID 1963577)
Procedure, shortened: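 Fluorescence of the beta-lactamase reporter in p53RE-bla cells, detected with LiveBLAzer substrate (2 h, room temperature, dark), served as the read-out after 16 h compound exposure at 37 C with human liver microsomes and NADPH, each 0.5 mg/mL final.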

[7] = p53 small molecule agonists, cell-based qHTS assay with rat liver microsomes (AID 1963578)
Procedure, shortened: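 Cells carrying a p53 response element–beta-lactamase reporter were plated and rested 5 h, then dosed with compound in DMSO plus rat liver microsomes and NADPH, each at 0.5 mg/mL final. After 16 h at 37 C, LiveBLAzer substrate was added for 2 h.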

[8] = p53 small molecule agonists, cell-based qHTS assay with human liver microsomes: qHTS cell viability counter screen (AID 1963579); note: nearly all actives have a fitted effect of over 45% in size
Procedure, shortened: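 Cytotoxicity counter screen: p53RE-bla, 4,000 cells/well; 5 h settle, 37 C/5% CO2; cpd + HLM 0.5 mg/mL + NADPH 0.5 mg/mL (final); 16 h, 37 C; CellTiter-Glo, 30 min RT, luminescence.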

[9] = p53 small molecule agonists, cell-based qHTS assay with rat liver microsomes: qHTS cell viability counter screen (AID 1963580); note: nearly all actives have a fitted effect of over 45% in size
Procedure, shortened: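 Cytotoxicity counter screen: intracellular ATP measured by CellTiter-Glo luminescence in the same wells as the beta-lactamase reporter read, on HCT-116 p53RE-bla cells exposed 16 h at 37 C to compounds with rat liver microsomes and NADPH, each 0.5 mg/mL final.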

[10] = p53 small molecule agonists, cell-based qHTS assay: qHTS cell viability counter screen (AID 1963581); note: nearly all actives have a fitted effect of over 45% in size
Procedure, shortened: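 Multiplexed with the reporter read, a CellTiter-Glo step (30 min, room temperature) gauges ATP-based viability of HCT-116 p53RE-bla cells after 16 h compound incubation at 37 C.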

[11] = p53 small molecule agonists, cell-based qHTS assay (AID 1963582; active = well fitted activation curve with a large enough effect in the signal ratio in the repeat runs, not every such curve was filed as active; the % refers to the signal ratio)
Procedure, shortened: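 Beta-lactamase reporter cells (p53RE-bla) treated with compounds for 16 h at 37 C; FRET substrate, 2 h, room temperature; fluorescence intensity.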

[12] = target: 5-hydroxytryptamine receptor 2A (Homo sapiens) (UniProt P28223); assay: 5-hydroxytryptamine receptor 2A (HTR2A) small molecule antagonists, cell-based qHTS assay (AID 1963586); note: nearly all actives have a fitted effect of over 45% in size
Procedure, shortened: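 CHO cells stably expressing human HTR2A were plated for 18 h at 37 C, then loaded with calcium dye for 1 h. Compounds were preincubated 5 min at room temperature before DOI (4 nM solution) was added. Kinetic fluorescence was read for 3 min.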

[13] = target: 5-hydroxytryptamine receptor 2A (Homo sapiens) (UniProt P28223); assay: 5-hydroxytryptamine receptor 2A (HTR2A) small molecule agonists, cell-based qHTS assay (AID 1963587); note: nearly all actives have a fitted effect of over 30% in size
Procedure, shortened: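 CHO cells stably expressing human HTR2A, plated 18 h, loaded with calcium dye 1 h at 37 C. Agonist mode: compounds added and intracellular calcium fluorescence recorded kinetically for 2 min at 1 sec intervals.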

[14] = target: Muscarinic acetylcholine receptor M1 (Homo sapiens) (UniProt P11229); assay: Cholinergic receptor muscarinic 1 (CHRM1) small molecule antagonists, cell-based qHTS assay (AID 1963588); note: nearly all actives have a fitted effect of over 40% in size; note: potency is the fitted concentration of half-maximal effect
Procedure, shortened: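 Compounds were tested at 15 concentrations in three independent runs. Dye-loaded CHRM1-CHO cells were exposed 5 min at room temperature before stimulation by acetylcholine added at 50nM. Intracellular calcium was read kinetically on FDSS for 3 min.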

[15] = target: Muscarinic acetylcholine receptor M1 (Homo sapiens) (UniProt P11229); assay: Cholinergic receptor muscarinic 1 (CHRM1) small molecule agonists, cell-based qHTS assay (AID 1963589); note: nearly all actives have a fitted effect of over 35% in size
Procedure, shortened: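 qHTS, 15-point titration, 3 independent runs: compounds pin-transferred onto dye-loaded CHRM1-CHO cells (human M1), calcium fluorescence followed every second to detect agonism.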

[16] = cAMP Responsive Elements (CRE) small molecule agonists, cell-based qHTS assay (AID 1963590)
Procedure, shortened: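 Quantitative HTS for CRE agonists: HEK 293T CRE-bla cells, overnight plating, 3 h compound incubation at 37 C/5% CO2, then 2 h room-temperature LiveBLAzer B/G FRET substrate loading.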

[17] = cAMP Responsive Elements (CRE) small molecule antagonists, cell-based qHTS assay (AID 1963591; active = well fitted inhibition curve with a large enough effect in the signal ratio in the repeat runs, not every such curve was filed as active; the % refers to the signal ratio)
Procedure, shortened: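 Fluorescence intensity from cleaved LiveBLAzer B/G substrate (2 h, room temperature) quantified CRE-bla activity in HEK 293T cells exposed 3 h to compound with 0.25 uM final NKH477.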

[18] = target: Beta-2 adrenergic receptor (Homo sapiens) (UniProt P07550); assay: Adrenergic beta2 receptor (ADRB2) small molecule antagonists, cell-based qHTS assay (AID 1963592); note: series mostly up to about 92 µM; nearly all actives have a fitted effect of over 50% in size
Procedure, shortened: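 Assay format: CHO-ADRB2 cells, 18-20hr seeding at 37C/5% CO2, then compound plus 1nM isoproterenol agonist mix for 0.5hr RT. Homogeneous time-resolved fluorescence cAMP detection after 1hr, expressed as 665/615 nm ratio.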

[19] = target: D(2) dopamine receptor (Homo sapiens) (UniProt P14416); assay: Dopamine D2 receptor (DRD2) small molecule agonists, cell-based qHTS assay (AID 1963594); note: nearly all actives have a fitted effect of over 35% in size
Procedure, shortened: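 HEK293 cells stably expressing human DRD2, pre-treated with PDE inhibitor Ro20-1724 (0.1 mM final) and compound 10 min at room temperature, then stimulated with NKH477 (200nM […]) for 30 min. cAMP read by HTRF (665/620 nm).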

[20] = target: D(2) dopamine receptor (Homo sapiens) (UniProt P14416); assay: Dopamine D2 receptor (DRD2) small molecule antagonists, cell-based qHTS assay (AID 1963595; active = well fitted inhibition curve with a large enough effect in the signal ratio in the repeat runs, with a control signal flat; the % refers to the signal ratio)
Procedure, shortened: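 In this cell-based antagonist screen, compounds act for 10 min at room temperature before a 30 min challenge with 12 nM quinpirole and 200 nM NKH477. cAMP is quantified by HTRF competition in DRD2-HEK293 cells containing 0.1 mM Ro20-1724.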

Measured: Potency

5-hydroxytryptamine receptor 2A (Homo sapiens), sequence (P28223 whole entry, looked up): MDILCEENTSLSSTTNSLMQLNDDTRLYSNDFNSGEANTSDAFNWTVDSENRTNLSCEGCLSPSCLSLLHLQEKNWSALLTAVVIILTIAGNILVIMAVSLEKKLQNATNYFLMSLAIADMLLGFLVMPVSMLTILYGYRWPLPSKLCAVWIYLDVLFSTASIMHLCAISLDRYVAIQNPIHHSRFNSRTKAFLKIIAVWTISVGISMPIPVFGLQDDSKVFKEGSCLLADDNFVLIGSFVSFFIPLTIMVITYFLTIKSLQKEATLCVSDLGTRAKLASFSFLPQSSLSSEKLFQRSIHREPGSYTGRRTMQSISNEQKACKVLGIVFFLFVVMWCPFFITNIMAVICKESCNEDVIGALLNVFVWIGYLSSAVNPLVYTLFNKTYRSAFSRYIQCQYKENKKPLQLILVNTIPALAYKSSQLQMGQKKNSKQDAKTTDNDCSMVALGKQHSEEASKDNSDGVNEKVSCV
KiSS-1 receptor (Homo sapiens), sequence (Q969F8 whole entry, looked up): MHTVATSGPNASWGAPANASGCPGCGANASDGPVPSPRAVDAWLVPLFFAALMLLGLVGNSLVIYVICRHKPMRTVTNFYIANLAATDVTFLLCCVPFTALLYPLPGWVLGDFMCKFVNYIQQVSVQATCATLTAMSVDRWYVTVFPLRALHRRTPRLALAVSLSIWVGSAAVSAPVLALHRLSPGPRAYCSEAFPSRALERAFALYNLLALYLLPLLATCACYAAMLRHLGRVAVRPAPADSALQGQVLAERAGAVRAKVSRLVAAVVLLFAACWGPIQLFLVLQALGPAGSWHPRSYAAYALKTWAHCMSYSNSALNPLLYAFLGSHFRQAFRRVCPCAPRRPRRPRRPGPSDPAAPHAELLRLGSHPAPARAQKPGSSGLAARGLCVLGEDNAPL
Beta-2 adrenergic receptor (Homo sapiens), sequence (P07550 whole entry, looked up): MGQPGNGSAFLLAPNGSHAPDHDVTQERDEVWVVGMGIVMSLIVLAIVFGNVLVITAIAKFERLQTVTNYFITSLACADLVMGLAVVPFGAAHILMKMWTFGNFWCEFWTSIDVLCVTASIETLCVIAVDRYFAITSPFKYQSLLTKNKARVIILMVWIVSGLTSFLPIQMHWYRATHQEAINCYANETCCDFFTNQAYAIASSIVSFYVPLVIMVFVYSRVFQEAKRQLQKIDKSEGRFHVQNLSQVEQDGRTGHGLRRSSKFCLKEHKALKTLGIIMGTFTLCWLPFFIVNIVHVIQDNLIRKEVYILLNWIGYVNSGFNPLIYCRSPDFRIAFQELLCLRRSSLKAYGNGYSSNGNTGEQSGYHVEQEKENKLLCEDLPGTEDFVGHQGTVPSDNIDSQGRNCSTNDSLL
D(2) dopamine receptor (Homo sapiens), sequence (P14416 whole entry, looked up): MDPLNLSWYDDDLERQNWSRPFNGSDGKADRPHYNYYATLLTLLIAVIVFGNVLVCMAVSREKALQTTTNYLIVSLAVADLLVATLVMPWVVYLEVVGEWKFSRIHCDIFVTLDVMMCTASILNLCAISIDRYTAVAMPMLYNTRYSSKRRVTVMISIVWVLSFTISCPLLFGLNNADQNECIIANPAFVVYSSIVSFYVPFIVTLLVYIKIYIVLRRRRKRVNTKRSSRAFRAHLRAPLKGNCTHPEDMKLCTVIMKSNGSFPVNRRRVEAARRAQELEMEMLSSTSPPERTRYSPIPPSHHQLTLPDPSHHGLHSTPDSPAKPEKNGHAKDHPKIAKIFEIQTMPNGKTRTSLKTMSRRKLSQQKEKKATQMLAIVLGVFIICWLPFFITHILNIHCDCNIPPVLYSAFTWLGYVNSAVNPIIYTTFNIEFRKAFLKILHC
Gonadotropin-releasing hormone receptor (Homo sapiens), sequence (P30968 whole entry, looked up): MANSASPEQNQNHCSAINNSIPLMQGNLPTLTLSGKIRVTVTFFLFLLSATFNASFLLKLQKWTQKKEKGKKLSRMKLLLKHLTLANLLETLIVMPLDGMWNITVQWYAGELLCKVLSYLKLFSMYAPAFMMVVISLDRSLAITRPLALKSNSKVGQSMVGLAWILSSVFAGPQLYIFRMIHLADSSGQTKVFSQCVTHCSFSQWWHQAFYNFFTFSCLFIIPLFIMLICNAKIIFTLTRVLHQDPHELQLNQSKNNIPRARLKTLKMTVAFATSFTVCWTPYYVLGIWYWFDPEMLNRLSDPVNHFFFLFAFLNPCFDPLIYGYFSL
Muscarinic acetylcholine receptor M1 (Homo sapiens), sequence (P11229 whole entry, looked up): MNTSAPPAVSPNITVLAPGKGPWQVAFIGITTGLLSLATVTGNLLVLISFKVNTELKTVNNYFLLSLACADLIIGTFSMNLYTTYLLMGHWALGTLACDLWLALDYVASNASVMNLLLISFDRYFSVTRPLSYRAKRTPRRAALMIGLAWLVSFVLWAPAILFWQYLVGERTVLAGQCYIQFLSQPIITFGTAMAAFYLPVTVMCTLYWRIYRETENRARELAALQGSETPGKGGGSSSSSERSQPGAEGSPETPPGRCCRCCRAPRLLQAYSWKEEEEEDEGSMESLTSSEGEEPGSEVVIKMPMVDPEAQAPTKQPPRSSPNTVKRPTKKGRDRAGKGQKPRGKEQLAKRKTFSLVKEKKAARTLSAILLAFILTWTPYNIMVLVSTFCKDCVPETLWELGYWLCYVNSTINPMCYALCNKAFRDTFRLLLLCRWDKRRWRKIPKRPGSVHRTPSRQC

O=Cc1ccc(Cl)cc1Cl
inactive: all assays above

Nc1cccnc1
inactive: all assays above

Nc1cnn(-c2ccccc2)c(=O)c1Cl
inactive: all assays above

ClCCOCOCCCl
inactive: all assays above

COc1cc2c(cc1OC)[C@@]13CCN4CC5=CCO[C@H]6CC(=O)N2[C@H]1[C@H]6[C@H]5C[C@H]43
inactive: all assays above

Cl[C@H]1OCCO[C@@H]1Cl
not listed: [20]
inactive: all other assays above

C/C=C/CC#N
not listed: [20]
inactive: all other assays above

CC(C)c1ccc(CO)cc1
inactive: all assays above

CS(=O)(=O)Cl
inactive: all assays above

CCCCON=O
inactive: all assays above

CC(C)CCCCCOC(=O)c1ccccc1C(=O)OCCCCCC(C)C
active: [14] 2620 nM
inactive: all other assays above

CCCCN(CCCCO)N=O
inactive: all assays above

O=[N+]([O-])c1cccc2ccccc12
inactive: all assays above

CCCCCCI
inactive: all assays above

ClCOCCl
inactive: all assays above
